Laboratory results taken from PubChem BioAssay.
Active and inactive are the calls of the source.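 The calls were made as follows, unless noted: active = mean z-score across replicates of 1.96 or higher in either the MELAS or the Rieske mutant cell line; inactive = the rest.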 Where a SMILES comes first, the peptide text is derived from it. Bridges are numbered along the chain shown (N, C = ends). [ ]: non-standard residue; d: D form. The star is where a group is joined. Heptanoyl(5-Me) = CCC(C)CCCC(=O)*; Dab = NCC[C@H](N)C(=O)O

Columns and labels:
[1] = MELAS cybrid and Rieske KO viability enhancers – cell-based, MELAS cybrids, Rieske KO mouse fibroblasts, CellTiter-Glo, primary screen (AID 1508586); conditions: low glucose;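 also: z relative to plate mean and SD of compound and empty wells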
[2] = galactose survival enhancers in mitochondrial complex I cybrids – cell-based, galactose medium, ATP luminescence, primary screen (AID 1645843;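 active = z-score of at least 1.8 in each of two replicates, scored against plate mean and spread of sample wells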;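 also: positive z means more ATP and so rescue of galactose-driven cybrid death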); conditions: complex I mutant cybrid cells, 72 h, stronger effect = higher value
[3] = biological target: NAD(+) hydrolase SARM1 (Homo sapiens) (UniProt Q6SZW1); assay: blocking NAD cleavage by SARM1 SAM-TIR – cell lysate, NAD-Glo luminescence (AID 1508614;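 active = compound whose remaining NAD level is above about 45 nM, limit read from the data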;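 also: higher remaining NAD means stronger inhibition of SARM1 NADase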); conditions: SAM-TIR HEK293T lysate NADase, at 1 µM, stronger effect = higher value
[4] = blockers of cellular phospholipid synthesis – cell-based, LOPAC library, screen 4, primary screen (AID 1347384; call rule not given here); conditions: animal cells, phospholipid biosynthesis inhibition screen; at 10 µM
[5] = MELAS cybrid survival, CellTiter-Glo 48 h, stronger effect = higher value
[6] = Rieske KO mouse fibroblast survival, CellTiter-Glo 72 h

NAD(+) hydrolase SARM1 (Homo sapiens), sequence (Q6SZW1 whole entry, looked up): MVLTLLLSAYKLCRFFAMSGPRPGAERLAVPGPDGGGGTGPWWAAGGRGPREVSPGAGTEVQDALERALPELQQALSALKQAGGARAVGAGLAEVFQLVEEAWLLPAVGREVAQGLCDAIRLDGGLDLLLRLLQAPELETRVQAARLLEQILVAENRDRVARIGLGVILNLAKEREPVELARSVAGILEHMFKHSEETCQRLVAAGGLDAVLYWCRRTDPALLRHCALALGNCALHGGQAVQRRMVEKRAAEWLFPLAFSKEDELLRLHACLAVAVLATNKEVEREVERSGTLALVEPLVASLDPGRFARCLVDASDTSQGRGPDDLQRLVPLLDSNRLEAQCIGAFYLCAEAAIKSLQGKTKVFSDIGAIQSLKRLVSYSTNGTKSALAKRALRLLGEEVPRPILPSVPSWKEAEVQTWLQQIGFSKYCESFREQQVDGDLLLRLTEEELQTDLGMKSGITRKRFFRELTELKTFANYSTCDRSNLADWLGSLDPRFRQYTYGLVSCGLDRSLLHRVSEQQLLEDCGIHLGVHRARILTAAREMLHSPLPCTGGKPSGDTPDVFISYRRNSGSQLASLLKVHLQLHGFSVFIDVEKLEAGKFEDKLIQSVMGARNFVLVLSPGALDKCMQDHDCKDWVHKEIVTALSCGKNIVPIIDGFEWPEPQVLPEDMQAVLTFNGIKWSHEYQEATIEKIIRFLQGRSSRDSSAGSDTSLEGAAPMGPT

## C[N+]1(C)[C@@H]2CC(OC(=O)C(CO)c3ccccc3)C[C@H]1[C@@H]1O[C@@H]12 (stereo partly specified)
[1]; [5]
  z-score: -0.282 (inactive)
[1]; [6]
  z-score: 0.781

## CC(=O)OCC(=O)[C@@]1(O)CC[C@H]2[C@@H]3CCC4=CC(=O)CC[C@]4(C)C3(F)[C@@H](O)C[C@@]21C (stereo partly specified)
[1]; [5]
  z-score: -0.171 (inactive)
[1]; [6]
  z-score: -0.231

## Cc1csc(-c2cc(C(=O)NCCCN3CCOCC3)cc(S(=O)(=O)N3CCOCC3)c2)c1
[1]; [5]
  z-score: -0.167 (inactive)
[1]; [6]
  z-score: 0.151
[2]
  z-score: 2.09 (inactive)

## CC(C)CC(NP(=O)(O)OC1OC(C)C(O)C(O)C1O)C(=O)NC(Cc1c[nH]c2ccccc12)C(=O)O (stereo unspecified)
[1]; [5]
  z-score: -0.408 (inactive)
[1]; [6]
  z-score: 0.685

## Cc1cc(=O)c(C(=O)N[C@@H](C(=O)N[C@@H]2C(=O)N3C(C(=O)O)=C(CSc4nnnn4C)CS[C@H]23)c2ccc(O)cc2)c[nH]1
[1]; [5]
  z-score: 0.177 (inactive)
[1]; [6]
  z-score: -0.0348
[3]
  remaining NAD: 10 nM (inactive)

## Nc1nc(NC2CC2)c2ncn([C@H]3C=C[C@@H](CO)C3)c2n1
[1]; [5]
  z-score: 1.09 (inactive)
[1]; [6]
  z-score: -0.0348
[3]
  remaining NAD: 10 nM (inactive)

## C[N+](C)(C)CCOP(=O)(O)OP(=O)(O)OC[C@H]1O[C@@H](n2ccc(N)nc2=O)C(O)[C@H]1O (stereo partly specified)
[4]
  outcome: inactive

## N[C@@H]1CCCCN(c2c(F)cc3c(=O)c(C(=O)O)cn(C4CC4)c3c2Cl)C1
[1]; [5]
  z-score: 0.702 (inactive)
[1]; [6]
  z-score: -0.618

## C[C@H](CSC(=O)c1ccccc1)C(=O)N1C[C@@H](Sc2ccccc2)CC1C(=O)O (stereo partly specified)
[4]
  outcome: inactive

## CCC(C)CCCC(=O)N[C@@H](CCN)C(=O)N[C@H](C(=O)N[C@@H](CCN)C(=O)N[C@H]1CCNC(=O)[C@H]([C@@H](C)O)NC(=O)[C@H](CCN)NC(=O)[C@H](CCN)NC(=O)[C@H](CC(C)C)NC(=O)[C@@H](CC(C)C)NC(=O)[C@H](CCN)NC1=O)[C@@H](C)O (stereo partly drawn) ({Heptanoyl(5-Me)}-[Dab]T[Dab][Dab][Dab][dL]L[Dab][Dab]T; lactam 4-C)
[1]; [5]
  z-score: -0.0594 (inactive)
[1]; [6]
  z-score: 0.188

## CN1C[C@H](C(=O)N[C@]2(C)O[C@@]3(O)[C@@H]4CCCN4C(=O)[C@H](Cc4ccccc4)N3C2=O)CC2c3cccc4[nH]cc(c34)C[C@H]21 (mixture of isomers)
[1]; [5]
  z-score: 0.0487 (inactive)
[1]; [6]
  z-score: 0.764

## Cc1ccnn1CCC(=O)N1CC(=O)N(CC(C)C)CC(OCc2ccccn2)C1 (stereo unspecified)
[1]; [5]
  z-score: -0.157 (inactive)
[1]; [6]
  z-score: -0.668
[2]
  z-score: 0.98 (inactive)

## CNCC[C@@H](Oc1cccc2ccccc12)c1cccs1
[1]; [5]
  z-score: -0.177 (inactive)
[1]; [6]
  z-score: 0.977

## Nc1nc(CC(=O)Nc2ccc(CCNC[C@H](O)c3ccccc3)cc2)cs1
[1]; [5]
  z-score: 0.235 (inactive)
[1]; [6]
  z-score: 0.0504

## CCOc1ccccc1O[C@@H](c1ccccc1)[C@H]1CNCCO1
[1]; [5]
  z-score: -0.0519 (inactive)
[1]; [6]
  z-score: -0.0896

## CC[C@H]1OC(=O)C[C@@H](O)[C@H](C)[C@@H](O[C@@H]2O[C@H](C)[C@@H](O[C@H]3CC(C)(O)[C@@H](O)[C@H](C)O3)[C@H](N(C)C)[C@H]2O)[C@@H](CC=O)C[C@@H](C)C(=O)/C=C/C(C)=C/[C@@H]1CO[C@@H]1O[C@H](C)[C@@H](O)[C@@H](OC)[C@H]1OC (stereo partly specified)
[1]; [5]
  z-score: 0.259 (inactive)
[1]; [6]
  z-score: -0.21

## COc1cc(Br)c(C[N+]2(CCOCCC3CC[C@H]4C[C@@H]3C4(C)C)CCOCC2)cc1OC (stereo partly specified)
[1]; [5]
  z-score: -1.55 (inactive)
[1]; [6]
  z-score: 0.547
